Drawing on PubChem BioAssay (EPA / NIEHS), this text covers outcome and AC50 for 35 molecules.

For orientation: AC50 means the midpoint of the concentration-response curve, whichever way the signal moves.

Activity calls are given as the source filed them. The calls were made as follows: active = hit-call score of the fitted dose curve at least 0.9, where 1 is the maximum; inactive = score below 0.9.

The first assay in a line: ATG_PXRE_CIS: Attagene CIS-FACTORIAL HepG2 Assay for human Pregnane X Receptor Element (PXRE) (AID 2282957). The following applies: HepG2 Attagene CIS-FACTORIAL PXRE reporter, mRNA; actives raise or lower the signal. Summed up: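 Cells: HepG2, transiently transfected reporter units under cis promoter control. Exposure: 24 h. Detection: reporter mRNA via RT-PCR/CE fluorescence; bidirectional fitting, DMSO-referenced.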
Turning to `CC[N+](C)(CC)CC`, the result was inactive. For the molecule `COCCOCCOCCO`, the AC50 is 33.4 µM (active).

Consider `COC(C)(C)CCCC(C)CC=O` (stereo unspecified), for which the call was inactive. `COc1ccc(COC(C)=O)cc1`: the result was inactive.

On to `Cc1ccc(S(N)(=O)=O)cc1`, for which the outcome was inactive. The same measure, in the same setting: to `O=C(O)c1cc(C(=O)O)cc([N+](=O)[O-])c1` belongs “inactive”; to `CC(C)Nc1nc(N)nc(Cl)n1`, “inactive”. On the same count and under the same terms, to `C[C@@H]1CCN(C(=O)[C@H](CCCN=C(N)N)NS(=O)(=O)c2cccc3c2NC[C@H](C)C3)[C@@H](C(=O)O)C1` belongs “inactive”; to `CCCCCCCC/C=C\CCCCCCCC(=O)OCC`, “inactive”. Regarding `CCOC(=O)COC(=O)c1cc(Oc2ccc(C(F)(F)F)cc2Cl)ccc1[N+](=O)[O-]`, the AC50 was 9.9 µM (active).

As for `O=C(O)c1cccnc1C(=O)O`, the result was inactive. For `O=C(Nc1ccc2c(O)c(N=Nc3ccc(N=Nc4ccc(S(=O)(=O)O)cc4)cc3)c(S(=O)(=O)O)cc2c1)c1ccccc1`, the result was inactive.

Regarding `Cc1ncc([N+](=O)[O-])n1CCO`, the molecule was classed as inactive.

Turning to `CCOc1ccc(NC(=O)CC(C)=O)cc1`, the outcome was inactive. `CC/C=C\CCOC(=O)CC`: the result was inactive.

A short description of another assay: ATG_PPRE_CIS: Attagene CIS-FACTORIAL HepG2 Assay for human Peroxisome Proliferator-activated Response Element (PPRE) (AID 2282958). Particulars: HepG2 PPRE cis-element reporter, Attagene transcription factor profiling; actives raise or lower the signal. In short, it runs like this: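 HepG2, transient MRTU transfection (cis promoter elements, endogenous TFs). 24 h dosing. RNA → oligo(dT) RT → PCR → 6-FAM primer extension → HpaI digest → CE. Bidirectional fit vs DMSO.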
`CCNCCO`: the molecule was classed as inactive. Regarding `Clc1ccc(C(c2ccccc2Cl)C(Cl)Cl)cc1` (stereo unspecified), the AC50 is 31.9 µM (active).

Take `CCCCCCCCCCCC(=O)OC[C@@H](O)[C@H]1OC[C@H](O)[C@H]1O`: the call was inactive.

The nature of another assay: ATG_RORE_CIS: Attagene CIS-FACTORIAL HepG2 Assay for human RAR-related Orphan Receptor Element (RORE) (AID 2282959). The following applies: HepG2 Attagene cis-factorial RORE reporter, mRNA; actives raise or lower the signal. Summed up:
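Transient MRTU transfection of human HepG2 liver cells (FuGene 6); 24 h compound exposure; TriZol RNA, oligo(dT) RT, PCR, FAM labeling, HpaI cut, CE fragment analysis. DMSO = negative control/baseline.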
For the molecule `c1ccc(CN(Cc2ccccc2)Cc2ccccc2)cc1`, the result was inactive. Regarding `CCNCCO`, the outcome was inactive. Regarding `CC(=O)OCCCc1ccccc1`, the molecule was called inactive. Regarding `Clc1ccc(C(c2ccccc2Cl)C(Cl)Cl)cc1` (stereo unspecified), the half-maximal activity concentration (AC50) was 27.3 µM (active). As to `CCCCCCCCCCCC(=O)OC[C@@H](O)[C@H]1OC[C@H](O)[C@H]1O`, the outcome was inactive.

In the case of `CC[N+](C)(CC)CC`, the result was inactive. For `COC(C)(C)CCCC(C)CC=O` (stereo unspecified), the call was inactive. Regarding `CCOc1ccc(NC(=O)CC(C)=O)cc1`, the outcome was inactive.

Another assay can be described thus: ATG_Sox_CIS: Attagene CIS-FACTORIAL HepG2 Assay for human SRY-box transcription factor (SOX) (AID 2282960). Particulars: HepG2 Attagene cis-factorial SOX reporter, mRNA; actives raise or lower the signal. In short, it runs like this:
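Endogenous factor activity in human liver HepG2 cells carrying transfected cis-regulated reporter units. RNA taken 24 h post-dose, reverse-transcribed, PCR-amplified and sized by capillary electrophoresis. Gain or loss of signal fitted relative to DMSO.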
Consider `CC1(C)O[C@@H]2C[C@H]3[C@@H]4CCC5=CC(=O)C=C[C@]5(C)[C@@]4(F)[C@@H](O)C[C@]3(C)[C@]2(C(=O)CO)O1`, for which the result was inactive. `CCOc1ccc(N=Nc2ccc(C=Cc3ccc(N=Nc4ccc(OCC)cc4)cc3S(=O)(=O)O)c(S(=O)(=O)O)c2)cc1`: the molecule was classed as inactive. Turning to `CCNCCO`, the outcome was inactive. For `O=CCc1ccccc1`, the outcome was inactive. On the same count and under the same terms, to `C=C(C)[C@H]1CC=C(C)C(=O)C1` belongs “inactive”; to `CC(C)OCCO`, “inactive”. For the molecule `CCc1cc(C(C)(C)C)c(O)c(C(C)(C)C)c1`, the result was inactive. As for `Clc1ccc(C(c2ccccc2Cl)C(Cl)Cl)cc1` (stereo unspecified), the concentration at half-maximal activity (AC50) was 182 µM (active).

Turning to `C=CC(C)(O)CCC=C(C)C` (stereo unspecified), the molecule was called inactive. Regarding `Nc1c(Cl)cc(Cl)cc1[N+](=O)[O-]`, the molecule was called inactive. For the molecule `CCCOCCO`, the molecule was classed as inactive. As to `CN(C)C(=S)SC(=S)N(C)C`, the molecule was called inactive. For the molecule `Cc1cc(CCC(=O)OCCOCCOCCOC(=O)CCc2cc(C)c(O)c(C(C)(C)C)c2)cc(C(C)(C)C)c1O`, the molecule was called inactive. On to `CCCCCCCCCCCC(=O)OC[C@@H](O)[C@H]1OC[C@H](O)[C@H]1O`, for which the outcome was inactive.

On to `COC(=O)c1ccc(OC)cc1`, for which the result was inactive. The same measure, in the same setting: the same measure for `COC(C)(C)CCO`: “inactive”; for `CC(=O)O[C@@H]1CC2CCC1(C)C2(C)C` (stereo partly specified): “inactive”.

As for `C[C@H]1O[C@@H](O[C@H]2[C@@H](O)C[C@H](O[C@H]3[C@@H](O)C[C@H](O[C@H]4CC[C@@]5(C)[C@H](CC[C@@H]6[C@@H]5C[C@@H](O)[C@]5(C)[C@@H](C7=CC(=O)OC7)CC[C@]65O)C4)O[C@@H]3C)O[C@@H]2C)C[C@H](O)[C@@H]1O`, the call was inactive.

In the case of `COCCOCCOCCO`, the molecule was called inactive.

On to `COc1ccc(COC(C)=O)cc1`, for which the outcome was inactive. Turning to `Cc1ccc(S(N)(=O)=O)cc1`, the outcome was inactive. On the same count and under the same terms, to `O=C(O)c1cc(C(=O)O)cc([N+](=O)[O-])c1` belongs “inactive”. Consider `CC(C)Nc1nc(N)nc(Cl)n1`, for which the molecule was called inactive. Same read-out and setting: the same measure for `C[C@@H]1CCN(C(=O)[C@H](CCCN=C(N)N)NS(=O)(=O)c2cccc3c2NC[C@H](C)C3)[C@@H](C(=O)O)C1`: “inactive”. In the case of `CCCCCCCC/C=C\CCCCCCCC(=O)OCC`, the molecule was called inactive. As for `CCOC(=O)COC(=O)c1cc(Oc2ccc(C(F)(F)F)cc2Cl)ccc1[N+](=O)[O-]`, the result was inactive. Turning to `O=C(O)c1cccnc1C(=O)O`, the result was inactive. Regarding `O=C(Nc1ccc2c(O)c(N=Nc3ccc(N=Nc4ccc(S(=O)(=O)O)cc4)cc3)c(S(=O)(=O)O)cc2c1)c1ccccc1`, the molecule was called inactive.

Consider `Cc1ncc([N+](=O)[O-])n1CCO`, for which the result was inactive. As for `CC/C=C\CCOC(=O)CC`, the molecule was called inactive.
